# From PubChem BioAssay
# The source made the active and inactive calls.
# Tests used:
# [1] = small molecules captured by biotinylated probe aFSTL3 – biochemical, small-molecule microarray, fluorescence 635/667, stem cell growth factor project, primary screen (AID 1064); conditions: higher = more signal;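 further: measures binding of the biotinylated anti-FSTL3 antibody to printed compounds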
# [2] = binders from COS7 lysate, DM2A8 probe, primary screen, torsin A project, cell lysate, small-molecule microarray, fluorescence 635/667 (AID 1065); conditions: higher = more signal, COS7 lysate expressing mutant human TOR1A
# [3] = small molecules captured by biotinylated probe aFGF2 – biochemical, small-molecule microarray, fluorescence 635/667, stem cell growth factor project, primary screen (AID 1067); conditions: higher = more signal;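 further: measures binding of biotinylated aFGF2 protein to printed compounds on slides; z-score merges feature fluorescence and signal-to-noise across triplicate slides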
# [4] = small molecules captured by biotinylated probe aFGF10 – biochemical, small-molecule microarray, fluorescence 635/667, stem cell growth factor project, primary screen (AID 1071); conditions: higher = more signal;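 further: score merges 667 nm spot intensity and signal to noise from triplicate slides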
# [5] = target: Neurogenic locus notch homolog protein 2 (Homo sapiens) (UniProt Q04721); assay: small molecules binding Notch2 protein – biochemical, small-molecule microarray, 635 nm fluorescence, stem cell growth factors, primary screen (AID 1073); conditions: higher = more signal
# [6] = target: Pro-neuregulin-1, membrane-bound isoform (Homo sapiens) (UniProt Q02297); assay: small molecules binding neuregulin-1 protein – biochemical, small-molecule microarray, fluorescence 635/667, psychiatric disease protein project, primary screen (AID 1075); conditions: NRG1 binding, 635 nm fluorescence, higher = more signal;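 further: score combines 667 nm spot fluorescence with signal to noise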
# Chain of Pro-neuregulin-1, membrane-bound isoform (Homo sapiens) (Q02297 whole entry, looked up, the tested form may be a part, canonical isoform): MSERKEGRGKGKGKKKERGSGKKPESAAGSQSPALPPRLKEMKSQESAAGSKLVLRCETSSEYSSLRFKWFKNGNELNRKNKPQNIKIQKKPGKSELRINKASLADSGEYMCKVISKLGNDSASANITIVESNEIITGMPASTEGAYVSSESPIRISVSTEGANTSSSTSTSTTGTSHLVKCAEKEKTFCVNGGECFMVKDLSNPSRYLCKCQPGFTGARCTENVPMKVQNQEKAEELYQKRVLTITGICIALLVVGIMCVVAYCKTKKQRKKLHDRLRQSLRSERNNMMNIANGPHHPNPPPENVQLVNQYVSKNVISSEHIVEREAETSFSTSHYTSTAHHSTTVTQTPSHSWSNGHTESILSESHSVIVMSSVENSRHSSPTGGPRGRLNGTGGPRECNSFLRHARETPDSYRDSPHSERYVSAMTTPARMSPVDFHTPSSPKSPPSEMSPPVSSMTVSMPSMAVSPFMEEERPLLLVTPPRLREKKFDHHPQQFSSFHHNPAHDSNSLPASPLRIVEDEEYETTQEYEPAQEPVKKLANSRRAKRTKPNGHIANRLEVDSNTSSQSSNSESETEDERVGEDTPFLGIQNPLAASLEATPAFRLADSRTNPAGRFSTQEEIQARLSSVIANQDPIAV
# [7] = system: Neuregulin-1 EGF-like domain; assay: small molecules binding NRG1 EGF domain – biochemical, small-molecule microarray, 635 nm fluorescence, primary screen (AID 1081); conditions: higher = more signal;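 further: binding of the protein to compounds printed on small-molecule microarray slides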
# [8] = FRG1 expression reporter modulators in myotubes – cell-based, C2C12 myotubes, firefly/Renilla luciferase, luminescence, FRG1 inhibition for FSHD, primary screen (AID 1084); conditions: FRG1 promoter luciferase, higher = more signal, called active from +8 up or from −8 down
# [9] = small molecules captured by biotinylated probe aFST – biochemical, small-molecule microarray, fluorescence 635/667, stem cell growth factor project, primary screen (AID 1086); conditions: higher = more signal;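 further: score merges 667 nm fluorescence with signal-to-noise of each printed compound spot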
# [10] = binders of probe aHhip on microarray, primary screen, stem cell growth factor project, biochemical, small-molecule microarray, fluorescence 635/667 (AID 1087); conditions: higher = more signal;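 further: score merges spot fluorescence at 667nm with spot signal to noise ratio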
# [11] = system: PRMT1 (protein arginine N-methyltransferase 1); assay: small molecules binding arginine methyltransferase PRMT1 – biochemical, small-molecule microarray, 635 nm fluorescence, primary screen (AID 1088); conditions: higher = more signal;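 further: binding of Prmt1 protein to compounds spotted on small-molecule microarray slides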
# [12] = growth effects on S. cerevisiae YJM789 – YJM789 clinical isolate, OD600, 24 h, basal, primary screen (AID 1089); conditions: higher = more signal, called active from +8 up or from −8 down;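 further: growth of clinical yeast isolate S. cerevisiae YJM 789 seeded 1000 cells per well; test concentration not given here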
# [13] = S. pombe growth modifiers, basal conditions – strain 972, OD600, 24 h, no modulator, primary screen (AID 1090);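 further: basal condition with compound alone and no growth modifier present; test concentration not given here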; conditions: S. pombe 972 growth, higher = more signal, called active from +8 up or from −8 down
# [14] = budding yeast growth modifiers under rapamycin – strain BY4716, OD600, 96 h, primary screen (AID 1091); further: test concentration not given here; conditions: S. cerevisiae BY4716 + rapamycin, higher = more signal, called active from +8 up or from −8 down
# [15] = target: Torsin-1A-interacting protein 2 (Homo sapiens) (UniProt Q8NFQ8); assay: small molecules binding lysate-expressed LULL1 – cell lysate, human LULL1 lysate, 635/667 nm fluorescence, primary screen (AID 1092); conditions: small-molecule microarray, hLULL1 lysate binding, 635 nm fluorescence; higher = more signal;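 further: probe is lysate of COS7 cells overexpressing human LULL1; score merges per-feature 667 nm fluorescence with signal-to-noise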
# Chain of Torsin-1A-interacting protein 2 (Homo sapiens) (Q8NFQ8 whole entry, looked up): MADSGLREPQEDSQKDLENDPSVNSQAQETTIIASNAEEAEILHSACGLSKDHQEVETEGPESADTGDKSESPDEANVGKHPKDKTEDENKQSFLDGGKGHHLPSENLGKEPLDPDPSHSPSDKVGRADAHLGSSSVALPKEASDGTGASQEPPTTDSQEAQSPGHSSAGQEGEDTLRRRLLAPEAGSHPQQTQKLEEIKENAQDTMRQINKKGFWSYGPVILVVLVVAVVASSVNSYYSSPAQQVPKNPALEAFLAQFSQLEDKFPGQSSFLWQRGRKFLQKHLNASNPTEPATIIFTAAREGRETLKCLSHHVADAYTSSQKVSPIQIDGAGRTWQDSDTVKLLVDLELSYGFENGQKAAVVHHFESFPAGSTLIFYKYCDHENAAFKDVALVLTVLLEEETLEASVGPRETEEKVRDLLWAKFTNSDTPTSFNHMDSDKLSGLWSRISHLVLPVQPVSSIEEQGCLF
# [16] = optical density change of DRC41 E. coli – strain DRC41, OD650, 24 h, E. coli filamentation project, primary screen (AID 1093);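 further: MC1000 strain lacking acrAB efflux and sulA so SOS filamentation is blocked; test concentration not given here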; conditions: E. coli DRC41 growth, higher = more signal, called active from +8 up or from −8 down
# [17] = probe aLefty2 binding to arrayed compounds – biochemical, biotinylated probe, 635/667 nm fluorescence, primary screen (AID 1094); conditions: small-molecule microarray, higher = more signal;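 further: score merges spot fluorescence near 667 nm with spot signal-to-noise ratio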
# [18] = system: Noggin (protein binding on small-molecule microarray); assay: small molecules binding Noggin protein – biochemical, 635/667 nm fluorescence, primary screen (AID 1095); conditions: 635 nm fluorescence, higher = more signal;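 further: score merges 667 nm feature fluorescence with signal to noise over triplicate slides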
# [19] = target: Neurogenic locus notch homolog protein 3 (Homo sapiens) (UniProt Q9UM47); assay: small molecules binding NOTCH3 protein – biochemical, 635/667 nm fluorescence, primary screen (AID 1096); conditions: small-molecule microarray, 635 nm fluorescence, higher = more signal
# Chain of Neurogenic locus notch homolog protein 3 (Homo sapiens) (Q9UM47 whole entry, looked up): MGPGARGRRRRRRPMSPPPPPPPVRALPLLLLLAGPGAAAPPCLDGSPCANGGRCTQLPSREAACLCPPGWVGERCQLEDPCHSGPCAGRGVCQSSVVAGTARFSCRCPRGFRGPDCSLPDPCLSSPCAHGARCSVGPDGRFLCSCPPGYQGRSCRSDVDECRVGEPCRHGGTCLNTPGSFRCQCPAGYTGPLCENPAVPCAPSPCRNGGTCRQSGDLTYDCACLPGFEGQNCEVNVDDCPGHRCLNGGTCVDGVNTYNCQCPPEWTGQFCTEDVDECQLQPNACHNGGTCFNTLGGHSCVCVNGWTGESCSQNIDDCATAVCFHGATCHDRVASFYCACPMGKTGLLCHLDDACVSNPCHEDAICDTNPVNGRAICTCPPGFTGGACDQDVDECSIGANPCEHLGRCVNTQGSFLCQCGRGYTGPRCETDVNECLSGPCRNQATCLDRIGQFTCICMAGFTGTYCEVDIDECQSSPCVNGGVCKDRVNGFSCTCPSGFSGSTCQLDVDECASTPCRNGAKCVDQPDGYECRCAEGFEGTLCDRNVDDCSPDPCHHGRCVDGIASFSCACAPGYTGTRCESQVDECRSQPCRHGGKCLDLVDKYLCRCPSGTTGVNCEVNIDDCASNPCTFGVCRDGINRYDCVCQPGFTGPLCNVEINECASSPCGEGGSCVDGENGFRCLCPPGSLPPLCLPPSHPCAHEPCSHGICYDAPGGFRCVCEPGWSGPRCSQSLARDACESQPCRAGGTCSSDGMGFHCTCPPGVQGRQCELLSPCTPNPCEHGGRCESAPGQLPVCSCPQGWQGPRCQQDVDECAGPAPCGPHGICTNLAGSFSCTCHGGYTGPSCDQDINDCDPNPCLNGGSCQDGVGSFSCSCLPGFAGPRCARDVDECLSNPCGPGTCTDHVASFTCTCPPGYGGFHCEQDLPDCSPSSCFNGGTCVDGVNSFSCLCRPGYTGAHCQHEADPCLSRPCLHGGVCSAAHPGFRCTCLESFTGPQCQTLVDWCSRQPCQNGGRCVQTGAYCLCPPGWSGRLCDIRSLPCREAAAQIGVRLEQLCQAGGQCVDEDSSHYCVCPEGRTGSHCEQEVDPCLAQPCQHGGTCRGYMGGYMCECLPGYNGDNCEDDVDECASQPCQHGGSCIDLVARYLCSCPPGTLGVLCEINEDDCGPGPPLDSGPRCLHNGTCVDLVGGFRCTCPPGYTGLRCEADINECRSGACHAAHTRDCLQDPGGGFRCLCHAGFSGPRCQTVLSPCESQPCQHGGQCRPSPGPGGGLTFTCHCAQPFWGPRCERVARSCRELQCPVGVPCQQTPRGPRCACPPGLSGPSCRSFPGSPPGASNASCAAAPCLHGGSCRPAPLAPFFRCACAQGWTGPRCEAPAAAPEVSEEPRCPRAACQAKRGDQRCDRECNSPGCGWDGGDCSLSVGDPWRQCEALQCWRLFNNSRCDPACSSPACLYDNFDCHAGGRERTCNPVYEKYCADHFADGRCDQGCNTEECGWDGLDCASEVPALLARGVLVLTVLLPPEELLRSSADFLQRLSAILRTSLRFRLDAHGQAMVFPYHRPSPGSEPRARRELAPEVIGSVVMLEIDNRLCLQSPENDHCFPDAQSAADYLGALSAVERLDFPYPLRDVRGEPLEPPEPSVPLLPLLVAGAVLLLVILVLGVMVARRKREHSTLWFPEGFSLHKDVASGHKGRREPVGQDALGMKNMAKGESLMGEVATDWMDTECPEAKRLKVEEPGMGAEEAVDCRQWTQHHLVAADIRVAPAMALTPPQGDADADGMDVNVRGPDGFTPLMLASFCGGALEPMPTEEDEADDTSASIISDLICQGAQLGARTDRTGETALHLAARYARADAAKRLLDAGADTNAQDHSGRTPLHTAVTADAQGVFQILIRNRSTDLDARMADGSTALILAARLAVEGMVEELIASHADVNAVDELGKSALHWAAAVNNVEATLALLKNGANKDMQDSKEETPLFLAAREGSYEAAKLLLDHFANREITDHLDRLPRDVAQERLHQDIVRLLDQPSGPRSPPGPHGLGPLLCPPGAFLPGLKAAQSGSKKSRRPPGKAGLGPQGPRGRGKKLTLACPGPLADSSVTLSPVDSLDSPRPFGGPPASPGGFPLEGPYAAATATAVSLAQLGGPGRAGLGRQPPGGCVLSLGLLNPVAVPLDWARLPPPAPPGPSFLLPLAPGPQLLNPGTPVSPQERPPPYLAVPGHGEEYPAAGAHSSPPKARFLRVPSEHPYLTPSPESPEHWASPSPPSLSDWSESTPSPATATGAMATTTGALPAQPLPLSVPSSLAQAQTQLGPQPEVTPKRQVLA
# [20] = probe aEGFR binding to arrayed compounds – biochemical, biotinylated probe, 635/667 nm fluorescence, primary screen (AID 1097); conditions: small-molecule microarray, higher = more signal;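 further: probe is a biotinylated anti-EGFR antibody binding compounds printed on slides; score combines fluorescence near 667 nm and signal to noise of each spot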
SMILES,composite z-score [1],composite z-score [2],composite z-score [3],composite z-score [4],composite z-score [5],composite z-score [6],composite z-score [7],z-score [8],composite z-score [9],composite z-score [10],composite z-score [11],z-score [12],z-score [13],z-score [14],composite z-score [15],z-score [16],composite z-score [17],composite z-score [18],composite z-score [19],composite z-score [20]
CC1CC/C=C\[C@H]2OC34C=CCN(C(C)C)C(=O)[C@H]3N(CCCCCCO)C(=O)[C@@H]4C2C(=O)O1 (stereo not given in full),0.315,-0.671,-0.143,-0.178,-0.357,1.06,0.147,0.286 (inactive),-0.856,-0.304,-1.25,-1.39 (inactive),-0.482 (inactive),-1.27 (inactive),-1.42,2.5 (inactive),-0.136,-0.705,-0.514,-0.237
COC(=O)C1=CC(CCCO)=CC(C2CC2)N(C)C=C1C(=O)OC (stereo not given),0.0334,-0.144,-0.101,-0.0269,0.448,2.06,0.935,-0.327 (inactive),-0.308,-0.0994,0.723,-1.81 (inactive),-0.761 (inactive),-1.62 (inactive),2.79,-0.705 (inactive),-0.117,-0.178,-0.752,-0.43
O=C1O[C@H](c2ccccc2)[C@H](c2ccccc2)N2[C@H]1[C@@H](C(=O)NC[C@H](O)c1ccccc1)[C@]1(C(=O)Nc3ccc(C#CCCO)cc31)[C@H]2c1ccc(OCCO)cc1,0.141,0.628,0.0521,0.984,0.782,1.23,1.23,1.59 (inactive),0.131,-0.226,1.55,2.73 (inactive),1.62 (inactive),4.7 (inactive),2.08,0.301 (inactive),-0.122,0.558,0.818,-0.133
C=C(COC)/C(=C/C[C@H](OC(C)=O)c1ccc(OCCO)cc1)c1cc(C(=O)OC)ccc1OC,-0.391,1.91,-0.1,1.03,0.277,0.697,1.24,-0.658 (inactive),0.0308,-0.476,1.53,0.092 (inactive),-1.08 (inactive),-0.656 (inactive),0.914,1.23 (inactive),-0.119,1.68,0.794,-0.126
C=C(/C(=C/C[C@H](OC(C)=O)c1ccccc1OCCO)c1cc(C(=O)OC)ccc1OC)C(C)C,-0.243,-0.415,-0.0222,0.826,-0.0413,0.0648,1.09,-0.976 (inactive),-0.36,0.126,0.617,0.946 (inactive),-1.2 (inactive),-0.376 (inactive),1.04,1.18 (inactive),-0.141,0.295,-0.189,0.509
C=C[C@@H](OC)[C@H](OC(=O)Nc1ccc(SC)cc1)c1ccc(O)c(F)c1,0.0213,0.5,-0.0024,0.362,-0.0166,1.25,1.35,3.87 (inactive),0.2,-0.069,1.56,1.05 (inactive),0.123 (inactive),1.65 (inactive),2.58,0.374 (inactive),-0.0654,0.808,0.185,-0.126
C=CCC(OC(C)=O)[C@@H]1[C@@H](N(Cc2cc3ccccc3o2)C(=O)Cc2ccc(F)cc2)c2cc(OCCCO)ccc2N1C(=O)c1ccc2ccccc2c1 (stereo not given in full),-0.0245,-0.186,-0.116,-0.121,-0.367,-0.32,-0.432,-1.92 (inactive),0.45,-0.0994,-0.381,-0.313 (inactive),0.716 (inactive),-0.538 (inactive),-0.383,-1.07 (inactive),-0.0708,0.437,-0.44,-0.112
CCCCC=C[C@@H](NC(=O)c1ccc(-c2ccccc2)cc1)c1ccccc1,-0.0095,-0.0424,-0.021,0.457,1.44,1.55,0.739,0.61 (inactive),0.517,0.21,0.246,0.603 (inactive),-1.45 (inactive),-0.713 (inactive),2.44,-0.444 (inactive),0.179,-0.323,0.496,-0.094
COc1cc(CO)cc(I)c1O[C@H]1C=C(C(=O)NCCO)C[C@@H](NCc2ccc(F)cc2)[C@@H]1O,-0.519,0.254,0.0062,1.34,0.366,0.406,-0.0461,-1.14 (inactive),0.245,-0.0645,1.07,1.41 (inactive),-9.13 (active),0.388 (inactive),-0.135,0.944 (inactive),-0.109,0.938,0.305,-0.128
O=C(NCCCCCNC(=O)/C(Cc1ccccc1)=N/O)OCc1ccccc1,-0.51,0.148,-0.25,0.293,0.421,-0.181,-0.422,-0.213 (inactive),0.152,-0.409,-0.276,-1.72 (inactive),-1.43 (inactive),-1.89 (inactive),-0.625,2.16 (inactive),-0.17,0.164,0.253,-0.127
